The results in this text go back to PubChem BioAssay (EPA / NIEHS).

Read-out in assay [1]: C-C motif chemokine 2 (Homo sapiens) (UniProt P13500)
Description: BSK_KF3CT_MCP1: BioMAP Diversity Plus: KF3CT Assay for Monocyte Chemoattractant Protein 1 (MCP1/CCL2) Biomarker Activity (AID 2283073). As to conditions: primary human keratinocytes with fibroblasts; actives raise or lower the signal. A digest of the protocol: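 Human keratinocyte–foreskin fibroblast co-culture; MCP-1 measured by ELISA 24 h after dosing. Bidirectional fit vs DMSO; cytotoxicity tracked by SRB total protein in parallel cultures.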

Read-out in assay [2]: Matrix Metallopeptidase 9 (MMP9), MMP9 (gene 4318)
Description: BSK_KF3CT_MMP9: BioMAP Diversity Plus: KF3CT Assay for Matrix Metallopeptidase 9 (MMP9) Biomarker Activity (AID 2283074).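 As to AC50: MMP9 protein level quantified by ELISA in the co-culture.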 As to conditions: primary human keratinocytes with fibroblasts; actives raise or lower the signal. A digest of the protocol: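 Human keratinocyte/foreskin fibroblast co-culture; compound added; 24 h; MMP-9 by ELISA; bidirectional fit vs DMSO baseline.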

Read-out in assay [3]: urokinase plasminogen activator (uPA), PLAU (gene 5328)
Description: BSK_KF3CT_uPA: BioMAP Diversity Plus: KF3CT Assay for urokinase plasminogen activator (uPA) Biomarker Activity (AID 2283075). Particulars: primary human keratinocytes with fibroblasts; actives raise or lower the signal. A digest of the protocol: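 ELISA readout of uPA, analyzed for signal gain or loss relative to DMSO, from a human primary keratinocyte–foreskin fibroblast co-culture measured 24 h after chemical treatment.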

Read-out in assay [4]: CD40, CD40 (gene 958)
Description: BSK_LPS_CD40: BioMAP Diversity Plus: LPS Assay for CD40 Biomarker Activity (AID 2283076). As to conditions: primary human HUVEC with PBMC; actives raise or lower the signal. A digest of the protocol:
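HUVEC plus PBMC co-culture stimulated with LPS; CD40 quantified by ELISA 24 h after compound dosing. Fitting was bidirectional relative to DMSO. SRB staining of parallel cultures flagged overt cytotoxicity.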

Read-out in assay [5]: E-selectin (Homo sapiens) (UniProt P16581)
Description: BSK_LPS_Eselectin: BioMAP Diversity Plus: LPS Assay for Eselectin Biomarker Activity (AID 2283077). As to conditions: primary human HUVEC with PBMC; actives raise or lower the signal. A digest of the protocol:
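Human umbilical vein endothelial cells co-cultured with PBMC under LPS stimulation; cell-surface E-selectin measured by ELISA 24 h after dosing. Change in either direction versus DMSO, with SRB total-protein staining in parallel cultures for cytotoxicity.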

Read-out in assay [6]: Interleukin-8 (IL8), CXCL8 (gene 3576)
Description: BSK_LPS_IL8: BioMAP Diversity Plus: LPS Assay for Interleukin-8 (IL8) Biomarker Activity (AID 2283078). Particulars: primary human HUVEC with PBMC; actives raise or lower the signal. A digest of the protocol: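 Human umbilical vein endothelial cells co-cultured with PBMC, LPS-stimulated, exposed to compound for 24 h. IL-8 quantified by ELISA; fitted in both directions against DMSO, with SRB total-protein staining of parallel cultures for cytotoxicity.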

Assay [7] in a line: BSK_LPS_SRB: Viability Assessment in the BioMAP Diversity Plus: LPS Assay (AID 2283079).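 Also: total protein by sulforhodamine B absorbance as a cytotoxicity measure; measured one day after compound addition; fitted in both directions against DMSO so loss or gain of signal counts.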 Particulars: primary human HUVEC with PBMC. A digest of the protocol: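 Co-culture of human umbilical vein endothelial cells and PBMC, read 24 h after dosing. Total protein by 0.1% SRB staining after 10% TCA fixation, absorbance at 560 nm; bidirectional fit against DMSO.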
Read-out in assay [8]: Interleukin-1 alpha (IL1a), IL1A (gene 3552)
In words: BSK_LPS_IL1a: BioMAP Diversity Plus: LPS Assay for Interleukin-1 alpha (IL1a) Biomarker Activity (AID 2283080). Particulars: primary human HUVEC with PBMC; actives raise or lower the signal. An outline of the steps:
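Human umbilical vein endothelial cells co-cultured with PBMC and stimulated with LPS; IL-1a measured by ELISA 24 h after dosing. Bidirectional fitting against DMSO; cytotoxicity checked by SRB staining in parallel cultures.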

Read-out in assay [9]: Monocyte Chemoattractant Protein-1 (MCP1), CCL2 (gene 6347)
Description: BSK_LPS_MCP1: BioMAP Diversity Plus: LPS Assay for Monocyte Chemoattractant Protein-1 (MCP1) Biomarker Activity (AID 2283081).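 As to AC50: secreted MCP-1 protein quantified by ELISA in culture supernatant.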 Particulars: primary human HUVEC with PBMC; actives raise or lower the signal. A digest of the protocol:
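Human umbilical vein endothelial cells co-cultured with PBMC, LPS-stimulated; secreted MCP-1 measured by ELISA 24 h after compound addition. Bidirectional curve fitting against DMSO baseline; SRB total-protein staining in parallel cultures for cytotoxicity.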

Assay [10] in a line: BSK_LPS_PGE2: BioMAP Diversity Plus: LPS Assay for Prostaglandin E2 (PGE2) Biomarker Activity (AID 2283082).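 As to AC50: secreted prostaglandin E2 measured by ELISA in LPS-stimulated co-culture.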 Particulars: primary human HUVEC with PBMC; actives raise or lower the signal. An outline of the steps:
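Endpoint derived from bidirectional curve fitting versus DMSO of ELISA-measured PGE2 in LPS-stimulated human primary vascular co-culture (HUVEC with PBMC) harvested at 24 h.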

Read-out in assay [11]: Macrophage colony-stimulating factor (MCSF), CSF1 (gene 1435)
In words: BSK_LPS_MCSF: BioMAP Diversity Plus: LPS Assay for Macrophage colony-stimulating factor (MCSF) Biomarker Activity (AID 2283083). As to conditions: primary human HUVEC with PBMC; actives raise or lower the signal. An outline of the steps: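 HUVEC–PBMC co-culture, M-CSF measured by ELISA 24 h after chemical dosing. Fitted in both directions relative to DMSO as negative control; overt cytotoxicity assessed by SRB total-protein staining in parallel cultures.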

Read-out in assay [12]: Tissue Factor, F3 (gene 2152)
In words: BSK_LPS_TissueFactor: BioMAP Diversity Plus: LPS Assay for Tissue Factor Biomarker Activity (AID 2283084). As to conditions: primary human HUVEC with PBMC; actives raise or lower the signal. A digest of the protocol: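 Human umbilical vein endothelial cells co-cultured with PBMC were dosed with compound. Cell-surface CD142 was measured by ELISA 24 h later. Activity was fitted bidirectionally against DMSO, with SRB total-protein staining in parallel cultures for cytotoxicity.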

Read-out in assay [13]: Tumor necrosis factor (Homo sapiens) (UniProt P01375)
In words: BSK_LPS_TNFa: BioMAP Diversity Plus: LPS Assay for Tumour Necrosis Factor alpha (TNFa) Biomarker Activity (AID 2283085). Particulars: primary human HUVEC with PBMC; actives raise or lower the signal. An outline of the steps: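 Primary human vascular co-culture of HUVEC and PBMC; TNFa ELISA 24 h after treatment, analysed as increase or decrease relative to DMSO control.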

Read-out in assay [14]: Vascular cell adhesion molecule 1 (VCAM1), VCAM1 (gene 7412)
In words: BSK_LPS_VCAM1: BioMAP Diversity Plus: LPS Assay for Vascular cell adhesion molecule 1 (VCAM1) Biomarker Activity (AID 2283086). As to conditions: primary human HUVEC with PBMC; actives raise or lower the signal. A digest of the protocol: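 Primary human vascular co-culture (umbilical vein endothelium plus PBMC) stimulated with LPS received chemical; 24 h later VCAM-1 was read by ELISA. Overt cytotoxicity was assessed by sulforhodamine B staining of parallel cultures at the same time point.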

Read-out in assay [15]: CD38, CD38 (gene 952)
Description: BSK_SAg_CD38: BioMAP Diversity Plus: SAg Assay for CD38 Biomarker Activity (AID 2283087). Particulars: primary human HUVEC with PBMC; actives raise or lower the signal. An outline of the steps:
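Fluorescence ELISA of cell-surface CD38 served as the read-out, with either increase or decrease fitted against DMSO controls. Cells were a human umbilical vein endothelium plus PBMC co-culture under SEB/TSST-1 stimulation, measured 24 h after dosing.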

Read-out in assay [16]: CD40, CD40 (gene 958)
Description: BSK_SAg_CD40: BioMAP Diversity Plus: SAg Assay for CD40 Biomarker Activity (AID 2283088). Particulars: primary human HUVEC with PBMC; actives raise or lower the signal. A digest of the protocol: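 HUVEC plus PBMC co-culture, superantigen-activated, with CD40 read by ELISA 24 h after dosing. Curves fitted in both directions against DMSO. Overt cytotoxicity checked by parallel SRB total-protein staining.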

Read-out in assay [17]: CD69, CD69 (gene 969)
Description: BSK_SAg_CD69: BioMAP Diversity Plus: SAg Assay for CD69 Biomarker Activity (AID 2283089).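 As to AC50: cell surface CD69 protein quantified by ELISA with fluorescence detection.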 As to conditions: primary human HUVEC with PBMC; actives raise or lower the signal. An outline of the steps: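 Endothelial/PBMC co-culture; chemical added; 24 h incubation; CD69 ELISA with fluorescence detection; bidirectional fit vs DMSO.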

Read-out in assay [18]: Monocyte Chemoattractant Protein-1 (MCP1), CCL2 (gene 6347)
Description: BSK_SAg_MCP1: BioMAP Diversity Plus: SAg Assay for Monocyte Chemoattractant Protein-1 (MCP1) Biomarker Activity (AID 2283090). As to conditions: primary human HUVEC with PBMC; actives raise or lower the signal. A digest of the protocol:
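MCP-1 levels in the endothelial–PBMC SAg co-culture were quantified by ELISA at 24 h post-dosing; both increases and decreases versus DMSO scored. Cytotoxicity monitored by SRB total protein in parallel cultures.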

Read-out in assay [19]: E-selectin (Homo sapiens) (UniProt P16581)
Description: BSK_SAg_Eselectin: BioMAP Diversity Plus: SAg Assay for Eselectin Biomarker Activity (AID 2283091). Particulars: primary human HUVEC with PBMC; actives raise or lower the signal. An outline of the steps: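 Human umbilical vein endothelial cells co-cultured with peripheral blood mononuclear cells, SAg system. E-selectin is measured by ELISA 24 h after dosing and fitted bidirectionally against DMSO. Cytotoxicity is checked by SRB staining of parallel cultures.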

Read-out in assay [20]: Monokine induced gamma interferon (MIG), CXCL9 (gene 4283)
Description: BSK_SAg_MIG: BioMAP Diversity Plus: SAg Assay for Monokine induced gamma interferon (MIG) Biomarker Activity (AID 2283092). As to conditions: primary human HUVEC with PBMC; actives raise or lower the signal. An outline of the steps: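 Measures CXCL9 protein by ELISA in a human vascular primary-cell co-culture (umbilical vein endothelium with PBMC) 24 h after chemical addition. Activity is scored up or down from the DMSO control.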

Activity calls are given as the source filed them. The calls were made as follows: active = hit-call score of the fitted dose curve at least 0.9, where 1 is the maximum; inactive = score below 0.9.

Tumor necrosis factor (Homo sapiens), sequence (P01375 whole entry, looked up): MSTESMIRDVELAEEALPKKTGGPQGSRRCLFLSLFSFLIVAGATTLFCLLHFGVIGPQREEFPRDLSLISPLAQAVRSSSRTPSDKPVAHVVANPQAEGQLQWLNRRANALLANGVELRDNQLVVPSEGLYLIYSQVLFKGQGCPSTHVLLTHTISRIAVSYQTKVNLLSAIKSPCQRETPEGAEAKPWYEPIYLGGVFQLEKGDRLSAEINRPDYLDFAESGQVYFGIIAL
E-selectin (Homo sapiens), sequence (P16581 whole entry, looked up): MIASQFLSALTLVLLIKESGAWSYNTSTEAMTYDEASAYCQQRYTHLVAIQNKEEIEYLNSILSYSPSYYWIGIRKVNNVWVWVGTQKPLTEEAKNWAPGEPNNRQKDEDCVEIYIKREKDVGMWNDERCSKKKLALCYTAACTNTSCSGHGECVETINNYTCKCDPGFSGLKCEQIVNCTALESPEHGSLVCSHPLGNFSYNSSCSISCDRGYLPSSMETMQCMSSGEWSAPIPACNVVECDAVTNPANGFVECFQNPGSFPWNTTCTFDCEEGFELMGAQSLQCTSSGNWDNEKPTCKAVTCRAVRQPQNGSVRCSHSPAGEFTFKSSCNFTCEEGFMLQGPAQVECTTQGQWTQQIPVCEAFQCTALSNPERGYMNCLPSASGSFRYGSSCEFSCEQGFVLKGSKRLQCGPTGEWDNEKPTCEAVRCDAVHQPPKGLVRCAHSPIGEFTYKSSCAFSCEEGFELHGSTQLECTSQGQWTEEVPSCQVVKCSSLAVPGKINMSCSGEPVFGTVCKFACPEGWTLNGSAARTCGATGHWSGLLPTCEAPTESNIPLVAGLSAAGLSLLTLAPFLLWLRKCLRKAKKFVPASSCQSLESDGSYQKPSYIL

Consider `CCCCC(CC)CO[N+](=O)[O-]` (stereo not given), for which the half-maximal activity concentration (AC50) (commonly the concentration giving half of the maximal activity seen) in [1] was 30.4 µM (active); in assay [2], 34.7 µM (active); in assay [3] it was 35.3 µM (active). For the same compound, the outcome in [4], in [5], in assay [6], in assay [7], in assay [8] and in assay [9] was inactive. For the same compound, the outcome in assay [10], in assay [11], in [12], in [13], in assay [14] and in [15] was inactive. For the same compound, the result in assay [16], in [17], in assay [18], in assay [19] and in [20] was inactive.
`C[C@@H]1C[C@@H]([C@H](O)CC2CC(=O)NC(=O)C2)C(=O)[C@@H](C)C1`: the AC50 in [1] is 0.991 µM (active); in [2], 4.67 µM (active); in assay [3] it was 13.2 µM (active); in [4], 3.35 µM (active); in [5], 1.77 µM (active); in assay [6] it was 6.73 µM (active). The concentration at half-maximal activity (AC50) in assay [7] is 6.14 µM (active); in assay [8], 5.63 µM (active); in assay [9] it was 7.05 µM (active); in [10], 5.67 µM (active); in [11] it was 4.48 µM (active); in assay [12] it was 17.9 µM (active). The AC50 in assay [13] was 7.89 µM (active); in [14], 9.45 µM (active); in [15], 6.11 µM (active); in assay [16], 2.6 µM (active); in assay [17], 6.63 µM (active); in assay [18], 7.88 µM (active). Besides, the results for the AC50 in [19] and in assay [20] were 0.585 µM (active) and 13 µM (active), respectively.
For `ClC1(Cl)C2(Cl)C3(Cl)C4(Cl)C(Cl)(Cl)C5(Cl)C3(Cl)C1(Cl)C5(Cl)C24Cl` (stereo not given), the result in assay [1], in assay [2], in assay [3], in assay [4], in assay [5] and in assay [6] was inactive. Further, the result in assay [7], in assay [8], in [9], in [11], in assay [12] and in [14] was inactive. Besides, the result in [15], in assay [16], in assay [17], in assay [18], in [19] and in assay [20] was inactive. Also, the results for the half-maximal activity concentration (AC50) in assay [10] and in [13] were 0.148 µM (active) and 0.149 µM (active), respectively.
With `CCOC(=O)/C=C(C)/C=C/C[C@@H](C)CCCC(C)C`, the AC50 in assay [1] is 7.27 µM (active); in assay [2], 30.2 µM (active); in assay [3], 31.2 µM (active); in [4] it was 20 µM (active); in assay [5] it was 34.8 µM (active); in [6], 32.7 µM (active). Moreover, the AC50 in assay [7] is 38.7 µM (active); in [8], 33.3 µM (active); in [9] it was 30.7 µM (active); in [10] it was 10.1 µM (active); in assay [11] it was 15.5 µM (active); in [12], 29.2 µM (active). Besides, the half-maximal activity concentration (AC50) in assay [13] is 33.2 µM (active); in [14], 25.7 µM (active); in assay [15] it was 30.7 µM (active); in [16], 25.8 µM (active); in [17] it was 20 µM (active); in assay [18], 29 µM (active). Moreover, the AC50 in [19] is 22.4 µM (active). In assay [20], the result was inactive.
With `ClCC(Cl)CCl`, the result in assay [1], in assay [2], in [3], in assay [4], in assay [5] and in [6] was inactive. The result in assay [7], in assay [8], in [9], in assay [10], in assay [11] and in assay [12] was inactive. In addition, the result in assay [13], in assay [14], in assay [15], in assay [16], in [17] and in assay [18] was inactive. Moreover, the outcome in assay [19] and in [20] was inactive.
